# Laboratory results published in the supplement of paper PMC4022240.
# ± gives the standard deviation.
# T1: HaloTag-ATRX ADD domain (163-292)
# T1 chain: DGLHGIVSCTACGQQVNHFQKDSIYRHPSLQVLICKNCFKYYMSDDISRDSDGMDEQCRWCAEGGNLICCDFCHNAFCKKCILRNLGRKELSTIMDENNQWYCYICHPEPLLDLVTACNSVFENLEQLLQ
# Assays:
# Experiment in all cases: peptide microarray binding signal (635 nm), min-max normalized on array (fraction of array maximum); higher = stronger binding
# Conditions in all cases: peptide region: H3 1-13
# [1] = target: T1, HaloTag-ATRX ADD domain (163-292)
# Experimental: (§1)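 Histone 13-mer peptides were synthesized as cellulose conjugates with a C-terminal 20-atom PEG linker and printed in triplicate on nitrocellulose. The sequence given is the unmodified backbone; PTMs (Kme1/2/3, Kac, Sph/Tph, Rme/Rme2a/Rme2s, Rcit) are listed in the label and the 'peptide modifications' condition. Slides were probed at 4 °C for 1 h with biotin-labelled (HQ)5-HaloTag reader fusions (ATRX-ADD, ING2-PHD) then streptavidin-Alexa647, or with rabbit histone antibodies then anti-rabbit Alexa647. The mean 635 nm signal of the triplicate spots was scaled 0-1 between the lowest and highest values on each array.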
# [2] = target: HaloTag-ING2 PHD (mouse Ing2 200-280)
# Experimental: as §1
# [3] = target: anti-H3K4me3 antibody ab8580
# Experimental: as §1
# [4] = target: anti-H3K9me3 antibody ab8898
# Experimental: as §1
# [5] = peptide modifications: H3R2me2s H3K4me1, binder concentration: 1:2,000 dilution
# [6] = peptide modifications: H3R2me2s H3K4me1, binder concentration: 1:10,000 dilution
# [7] = peptide modifications: H3R2me2s H3K4me2, binder concentration: 1:2,000 dilution
# [8] = peptide modifications: H3R2me2s H3K4me2, binder concentration: 1:10,000 dilution
# [9] = peptide modifications: H3R8cit H3K9ac, binder concentration: 1:2,000 dilution
# [10] = peptide modifications: H3R8cit H3K9ac, binder concentration: 1:10,000 dilution
# [11] = peptide modifications: H3R2me2s H3T3ph, binder concentration: 1:2,000 dilution
# [12] = peptide modifications: H3R2me2s H3T3ph, binder concentration: 1:10,000 dilution
# [13] = peptide modifications: H3R2me2s H3K9ac, binder concentration: 1:2,000 dilution
# [14] = peptide modifications: H3R2me2s H3K9ac, binder concentration: 1:10,000 dilution
# [15] = peptide modifications: H3R2me2s H3K9me1, binder concentration: 1:2,000 dilution
# [16] = peptide modifications: H3R2me2s H3K9me1, binder concentration: 1:10,000 dilution
# [17] = peptide modifications: H3R2me2s H3K4ac, binder concentration: 1:2,000 dilution
# [18] = peptide modifications: H3R2me2s H3K4ac, binder concentration: 1:10,000 dilution
# [19] = peptide modifications: H3R2me2s H3K9me3, binder concentration: 1:2,000 dilution
# [20] = peptide modifications: H3R2me2s H3K9me3, binder concentration: 1:10,000 dilution
# [21] = peptide modifications: H3R8cit H3K9me1, binder concentration: 1:2,000 dilution
# [22] = peptide modifications: H3R8cit H3K9me1, binder concentration: 1:10,000 dilution
# [23] = peptide modifications: H3R2me2a H3K9me1, binder concentration: 1:2,000 dilution
# [24] = peptide modifications: H3R2me2a H3K9me1, binder concentration: 1:10,000 dilution
binder,measurement,setting,value
ARTKQTARKSTGG [H3 1-13 A Rme2s T Kme Q T A R K S T G G],peptide microarray binding signal,"[1]; peptide modifications: H3R2me2s H3K4me1, binder concentration: 50 nM",0.00815 ± 0.00038
same,peptide microarray binding signal,"[1]; peptide modifications: H3R2me2s H3K4me1, binder concentration: 500 nM",0.0162 ± 0.0009
same,peptide microarray binding signal,"[2]; peptide modifications: H3R2me2s H3K4me1, binder concentration: 10 nM",0.00573 ± 0.00037
same,peptide microarray binding signal,"[2]; peptide modifications: H3R2me2s H3K4me1, binder concentration: 100 nM",0.0481 ± 0.011
same,peptide microarray binding signal,[3]; [5],0.0368 ± 0.009
same,peptide microarray binding signal,[3]; [6],0.0228 ± 0.00057
same,peptide microarray binding signal,[4]; [5],0.00405 ± 0.0004
same,peptide microarray binding signal,[4]; [6],0.00329 ± 0.00019
ARTKQTARKSTG [H3 1-13 A Rme2s T Kme2 Q T A R K S T G],peptide microarray binding signal,"[1]; peptide modifications: H3R2me2s H3K4me2, binder concentration: 50 nM",0.00476 ± 0.00032
same,peptide microarray binding signal,"[1]; peptide modifications: H3R2me2s H3K4me2, binder concentration: 500 nM",0.00814 ± 0.00041
same,peptide microarray binding signal,"[2]; peptide modifications: H3R2me2s H3K4me2, binder concentration: 10 nM",0.00967 ± 0.00038
same,peptide microarray binding signal,"[2]; peptide modifications: H3R2me2s H3K4me2, binder concentration: 100 nM",0.0142 ± 0.0012
same,peptide microarray binding signal,[3]; [7],0.0186 ± 0.0024
same,peptide microarray binding signal,[3]; [8],0.01061 ± 5.4e-05
same,peptide microarray binding signal,[4]; [7],0.00287 ± 0.00041
same,peptide microarray binding signal,[4]; [8],0.00225 ± 0.00017
ARTKQTARKSTGG [H3 1-13 A R T K Q T A Rcit Kac S T G G],peptide microarray binding signal,"[1]; peptide modifications: H3R8cit H3K9ac, binder concentration: 50 nM",0.00718 ± 9.2e-05
same,peptide microarray binding signal,"[1]; peptide modifications: H3R8cit H3K9ac, binder concentration: 500 nM",0.0143 ± 0.00071
same,peptide microarray binding signal,"[2]; peptide modifications: H3R8cit H3K9ac, binder concentration: 10 nM",0.0183 ± 0.0039
same,peptide microarray binding signal,"[2]; peptide modifications: H3R8cit H3K9ac, binder concentration: 100 nM",0.031 ± 0.01
same,peptide microarray binding signal,[3]; [9],0.0013 ± 3.1e-05
same,peptide microarray binding signal,[3]; [10],0.002 ± 0.0002
same,peptide microarray binding signal,[4]; [9],0.00239 ± 0.00033
same,peptide microarray binding signal,[4]; [10],0.00208 ± 0.00016
ARTKQTARKSTGG [H3 1-13 A Rme2s Tph K Q T A R K S T G G],peptide microarray binding signal,"[1]; peptide modifications: H3R2me2s H3T3ph, binder concentration: 50 nM",0.0063 ± 0.00015
same,peptide microarray binding signal,"[1]; peptide modifications: H3R2me2s H3T3ph, binder concentration: 500 nM",0.0137 ± 0.00078
same,peptide microarray binding signal,"[2]; peptide modifications: H3R2me2s H3T3ph, binder concentration: 10 nM",0.00424 ± 0.00025
same,peptide microarray binding signal,"[2]; peptide modifications: H3R2me2s H3T3ph, binder concentration: 100 nM",0.0153 ± 0.003
same,peptide microarray binding signal,[3]; [11],0.00264 ± 0.0012
same,peptide microarray binding signal,[3]; [12],0.00228 ± 0.00028
same,peptide microarray binding signal,[4]; [11],0.000982 ± 0.00014
same,peptide microarray binding signal,[4]; [12],0.00075 ± 1.6e-05
ARTKQTARKSTGG [H3 1-13 A Rme2s T K Q T A R Kac S T G G],peptide microarray binding signal,"[1]; peptide modifications: H3R2me2s H3K9ac, binder concentration: 50 nM",0.0127 ± 0.00045
same,peptide microarray binding signal,"[1]; peptide modifications: H3R2me2s H3K9ac, binder concentration: 500 nM",0.0427 ± 0.0013
same,peptide microarray binding signal,"[2]; peptide modifications: H3R2me2s H3K9ac, binder concentration: 10 nM",0.0451 ± 0.0015
same,peptide microarray binding signal,"[2]; peptide modifications: H3R2me2s H3K9ac, binder concentration: 100 nM",0.0681 ± 0.0061
same,peptide microarray binding signal,[3]; [13],0.0383 ± 0.0035
same,peptide microarray binding signal,[3]; [14],0.0308 ± 0.0052
same,peptide microarray binding signal,[4]; [13],0.0163 ± 0.0031
same,peptide microarray binding signal,[4]; [14],0.00836 ± 0.00038
ARTKQTARKSTGG [H3 1-13 A Rme2s T K Q T A R Kme S T G G],peptide microarray binding signal,"[1]; peptide modifications: H3R2me2s H3K9me1, binder concentration: 50 nM",0.0197 ± 0.00077
same,peptide microarray binding signal,"[1]; peptide modifications: H3R2me2s H3K9me1, binder concentration: 500 nM",0.03 ± 0.0016
same,peptide microarray binding signal,"[2]; peptide modifications: H3R2me2s H3K9me1, binder concentration: 10 nM",0.0236 ± 0.0023
same,peptide microarray binding signal,"[2]; peptide modifications: H3R2me2s H3K9me1, binder concentration: 100 nM",0.0288 ± 0.00047
same,peptide microarray binding signal,[3]; [15],0.0193 ± 0.003
same,peptide microarray binding signal,[3]; [16],0.0216 ± 0.0013
same,peptide microarray binding signal,[4]; [15],0.0154 ± 0.00086
same,peptide microarray binding signal,[4]; [16],0.0152 ± 0.0011
ARTKQTARKSTGG [H3 1-13 A Rme2s T Kac Q T A R K S T G G],peptide microarray binding signal,"[1]; peptide modifications: H3R2me2s H3K4ac, binder concentration: 50 nM",0.0137 ± 0.00038
same,peptide microarray binding signal,"[1]; peptide modifications: H3R2me2s H3K4ac, binder concentration: 500 nM",0.046 ± 0.0095
same,peptide microarray binding signal,"[2]; peptide modifications: H3R2me2s H3K4ac, binder concentration: 10 nM",0.0299 ± 0.0078
same,peptide microarray binding signal,"[2]; peptide modifications: H3R2me2s H3K4ac, binder concentration: 100 nM",0.0957 ± 0.0077
same,peptide microarray binding signal,[3]; [17],0.00993 ± 0.0029
same,peptide microarray binding signal,[3]; [18],0.00651 ± 0.00097
same,peptide microarray binding signal,[4]; [17],0.0137 ± 0.0005
same,peptide microarray binding signal,[4]; [18],0.00617 ± 0.00064
ARTKQTARKSTGG [H3 1-13 A Rme2s T K Q T A R Kme3 S T G G],peptide microarray binding signal,"[1]; peptide modifications: H3R2me2s H3K9me3, binder concentration: 50 nM",0.172 ± 0.02
same,peptide microarray binding signal,"[1]; peptide modifications: H3R2me2s H3K9me3, binder concentration: 500 nM",0.303 ± 0.03
same,peptide microarray binding signal,"[2]; peptide modifications: H3R2me2s H3K9me3, binder concentration: 10 nM",0.0377 ± 0.0039
same,peptide microarray binding signal,"[2]; peptide modifications: H3R2me2s H3K9me3, binder concentration: 100 nM",0.0559 ± 0.0018
same,peptide microarray binding signal,[3]; [19],0.211 ± 0.015
same,peptide microarray binding signal,[3]; [20],0.14 ± 0.0028
same,peptide microarray binding signal,[4]; [19],0.81 ± 0.03
same,peptide microarray binding signal,[4]; [20],0.561 ± 0.017
ARTKQTARKSTGG [H3 1-13 A R T K Q T A Rcit Kme S T G G],peptide microarray binding signal,"[1]; peptide modifications: H3R8cit H3K9me1, binder concentration: 50 nM",0.0302 ± 0.0019
same,peptide microarray binding signal,"[1]; peptide modifications: H3R8cit H3K9me1, binder concentration: 500 nM",0.0745 ± 0.02
same,peptide microarray binding signal,"[2]; peptide modifications: H3R8cit H3K9me1, binder concentration: 10 nM",0.0223 ± 0.002
same,peptide microarray binding signal,"[2]; peptide modifications: H3R8cit H3K9me1, binder concentration: 100 nM",0.0394 ± 0.013
same,peptide microarray binding signal,[3]; [21],0.00313 ± 0.00015
same,peptide microarray binding signal,[3]; [22],0.00217 ± 9.9e-05
same,peptide microarray binding signal,[4]; [21],0.00225 ± 0.00023
same,peptide microarray binding signal,[4]; [22],0.00185 ± 5.2e-05
ARTKQTARKSTGG [H3 1-13 A Rme2a T K Q T A R Kme S T G G],peptide microarray binding signal,"[1]; peptide modifications: H3R2me2a H3K9me1, binder concentration: 50 nM",0.0646 ± 0.0083
same,peptide microarray binding signal,"[1]; peptide modifications: H3R2me2a H3K9me1, binder concentration: 500 nM",0.138 ± 0.008
same,peptide microarray binding signal,"[2]; peptide modifications: H3R2me2a H3K9me1, binder concentration: 10 nM",0.0387 ± 0.0036
same,peptide microarray binding signal,"[2]; peptide modifications: H3R2me2a H3K9me1, binder concentration: 100 nM",0.0709 ± 0.014
same,peptide microarray binding signal,[3]; [23],0.0175 ± 0.0013
same,peptide microarray binding signal,[3]; [24],0.0118 ± 0.0015
same,peptide microarray binding signal,[4]; [23],0.00838 ± 0.0011
same,peptide microarray binding signal,[4]; [24],0.00675 ± 0.00044
